Reference: PubChem BioAssay (NCI)
The panel holds about 79,000 compounds, 15% with a hit somewhere; the sample as a whole holds those more often. Activity calls are given as the source filed them. Cut-off read from the data, not from the text of the source: active = growth inhibition above about 70%; inactive = the rest.

Key:
[1] = NCI Yeast Anticancer Drug Screen. Data for the rad50 strain (AID 155);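 note: 0% = growth of vehicle-only cultures of the same strain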; details: S. cerevisiae rad50 strain growth inhibition; at 50.0 µM; active compounds read high
Summary of the method: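 Compounds were tested on a yeast strain with an engineered DNA damage repair alteration; the reported value is growth inhibition normalised to vehicle treatment.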

[2] = NCI Yeast Anticancer Drug Screen. Data for the mec2-1 strain (AID 157); details: S. cerevisiae mec2-1 strain, at 50.0 µM, active compounds read high
Summary of the method: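 Mutant yeast (mec2-1) grown with compound; growth inhibition relative to vehicle control reported.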

[3] = NCI Yeast Anticancer Drug Screen. Data for the sgs1 mgt1 strain (AID 161);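 note: 0% = growth of cultures given vehicle only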; details: S. cerevisiae sgs1 mgt1 strain, at 50.0 µM, active compounds read high
Summary of the method: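 Compounds are added to genetically altered yeast, and growth is compared with cultures given vehicle alone to give percent inhibition.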

[4] = NCI Yeast Anticancer Drug Screen. Data for the cln2 rad14 strain (AID 165);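 note: 0% = growth equal to vehicle treated cultures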; details: S. cerevisiae cln2 rad14 strain, at 50.0 µM, active compounds read high
Summary of the method: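 Readout is yeast growth inhibition versus vehicle-treated controls, using a strain with cln2 and rad14 alterations exposed to compound.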

[5] = NCI Yeast Anticancer Drug Screen. Data for the bub3 strain (AID 167); details: S. cerevisiae bub3 mutant strain, at 50.0 µM, active compounds read high
Summary of the method: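 Growth of a checkpoint-deficient yeast mutant is measured after compound exposure. Values represent inhibition relative to vehicle.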

[6] = NCI Yeast Anticancer Drug Screen. Data for the mlh1 rad18 strain (AID 175); details: S. cerevisiae mlh1 rad18 strain growth inhibition; at 50.0 µM; active compounds read high
Summary of the method: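 Genetically defined yeast (DNA repair-deficient) exposed to compounds; growth inhibition determined relative to vehicle.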

Measured: growth inhibition

CC(=O)Nc1c([N+](=O)[O-])cc(C2CCCCC2)cc1[N+](=O)[O-]
inactive: [1] -8.05% | [2] -7.25% | [3] 4.25% | [4] -34.5% | [5] 23.2% | [6] -9.85%

COC(=O)c1ccc(C)[n+](C2OC(COC(=O)c3ccccc3)C(OC(=O)c3ccccc3)C2OC(=O)c2ccccc2)c1 (stereo not given)
inactive: [1] 5.2% | [2] 3.45% | [3] 8% | [4] -25.6% | [5] -14.2% | [6] 29.1%

CC1=NN(C(=O)CC(=O)Nc2ccccc2C)C(=O)C1N=Nc1ccc(S(=O)(=O)c2ccc(N=NC3C(=O)N(C(=O)CC(=O)Nc4ccccc4C)N=C3C)cc2)cc1 (stereo not given)
inactive: [1] 41.6% | [2] 14.5% | [3] -2.25% | [4] 2.45% | [5] -8.75% | [6] 1.35%

CC(C)(C)NC(=O)NCCCCCCNC(=O)NC(C)(C)C
inactive: [1] -15.5% | [2] -13.9% | [3] -7.45% | [4] -27.9% | [5] 8.05% | [6] -7.9%

Cc1ccccc1C(c1ccccc1C)c1ccccc1C
inactive: [1] -10.8% | [2] 1% | [3] -10.8% | [4] -15.6% | [5] 1.25% | [6] -19.6%

CCCCCCC(O)CCCCCCCCCCCO (stereo not given)
inactive: [1] 41.5% | [2] -15.4% | [3] 1.05% | [4] -43% | [5] 10.2% | [6] 15.5%

COc1ccc(N2C(=O)c3c(c4[nH]c5ccccc5c4c4ccc(C(C)(C)C)cc34)C2=O)cc1
inactive: [1] 5.5% | [2] -1.2% | [3] 22.6% | [4] 19.6% | [5] -10.3% | [6] -2.2%

COc1ccc(/C=C/c2onc3c(=O)n(C)nc(-c4ccccc4)c23)cc1
inactive: [1] -22.4% | [2] -25.1% | [3] -9.2% | [4] -11.4% | [5] -2.55% | [6] -26.2%

COC(=O)c1cc2ccc1OCC#CC#CCOc1ccc(cc1C(=O)OC)OCC#CC#CCO2
inactive: [1] -1.9% | [2] 5.5% | [3] 7.35% | [4] 5.75% | [5] -0.7% | [6] 19.2%

COc1ccccc1N=Nc1c(-c2ccccc2)nn(C(N)=S)c1-c1ccccc1
inactive: [1] 35% | [2] -5.75% | [3] 19.4% | [4] 12.2% | [5] -0.05% | [6] 6.6%

CC(C)CCC[C@@H](C)[C@H]1CC[C@H]2[C@@H]3CC[C@H]4N(C)[C@@H](Cc5ccccc5)CC[C@]4(C)[C@H]3CC[C@]12C
inactive: [1] 21.8% | [2] 27.6% | [3] 32.5% | [4] 24.7% | [5] 15.4% | [6] -0.05%

O=C(O)CSCc1cc2c(O)c(c1)Cc1cc(CSCC(=O)O)cc(c1O)Cc1cc(CSCC(=O)O)cc(c1O)Cc1cc(CSCC(=O)O)cc(c1O)C2
inactive: [1] -6.9% | [2] -5.6% | [3] -6.55% | [4] 14.7% | [5] 43.8% | [6] -0.1%

CCOC(=O)C1=C(C(=O)c2ccc(OC)cc2)C(c2ccc(OC)c(OC)c2)C(C(=O)c2ccc(OC)cc2)=C(C(=O)OCC)N1
inactive: [1] -44.4% | [2] -20% | [3] -32.2% | [4] -24.6% | [5] -23% | [6] -18.8%

OCC(O)C(OC1OC(CO)C(O)C(O)C1O)C(O)c1cnn(-c2ccccc2)n1 (stereo not given)
inactive: [1] -0.05% | [2] 8.6% | [3] -24.3% | [4] -14.7% | [5] -1.5% | [6] 15.2%

CC(=O)Oc1ccc(OC(C)=O)c2cc3ccccc3cc12
inactive: [1] -28.1% | [2] -29.1% | [3] -32.9% | [4] -6.6% | [5] -12.8% | [6] -19.8%

CC1=CCC(C(C)(C)NC(=O)c2ccccc2)C/C1=N/O (stereo not given)
inactive: [1] -56.7% | [2] -43% | [3] -60.3% | [4] -49.2% | [5] -43.7% | [6] -66.5%

Cc1ccc(CCCC(=O)O)cc1C
inactive: [1] -21.6% | [2] 2.65% | [3] -7.05% | [4] 10.6% | [5] -44.2% | [6] -13.8%

C=Nc1ccc([N+](=O)[O-])c(N=C)c1
inactive: [1] -2.85% | [2] -0.25% | [3] -9.7% | [4] -18% | [5] 2.7% | [6] 5.15%

CC(C)=CC(=O)OC1C2C(C)=CC(=O)C(O)C2(C)C2C3(O)OCC24C(CC(=O)OC14)C(C)C3O (stereo not given)
active: [1] 91.6% | [2] 92.4% | [3] 91.5% | [4] 91% | [5] 90.8% | [6] 91.2%

CC(=O)c1c2c(cc3c1CCC3)CCC2
inactive: [1] -15.4% | [2] -47.2% | [3] -20.1% | [4] -26% | [5] -21.7% | [6] -0.8%
